# In PubChem BioAssay:
# Several values for one entry are separate records, joined by “and”; a condition that tells them apart may be missing. Equal entries are not always repeated. Activity calls are given as the source filed them. Unless noted, no rule for the calls is given here.
# How the values were obtained:
# [1] = polyglutamine-triggered caspase-3 activation inhibitors, cell-based (AID 1583); conditions: polyglutamine-induced caspase-3 activation, cell assay; stronger effect = higher value;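 tested at 10 µM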
# [2] = suppressors of polyQ aggregation in yeast, 75Q-TubU reporter (AID 1593); conditions: Yeast 75Q polyglutamine aggregation reporter
# [3] = circadian clock period modulators, cell-based, LOPAC library, luminescence reporter (AID 2774); conditions: circadian reporter cells, at 7 µM, actives lie on both sides;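 also: values are relative to mean of DMSO wells on each plate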
# [4] = Cy5 fluorescence quenching or enhancement artefacts, artefact control for HCV NS3 helicase inhibitor project, biochemical, LOPAC1280 (AID 687037); conditions: Cy5-DNA-NS3h complex fluorescence interference counterscreen
# [5] = stimulators of nuclear beta-catenin in C2C12, primary screen, imaging, WNT3A-conditioned medium, mouse C2C12, NPC library (AID 1117326; in the data active = nuclear beta-catenin stimulation mostly above about 4.2%, no sharp cut-off; inactive = mostly below about 10%); conditions: stronger effect = higher value
# [6] = stimulators of insulin release from INS-1E, primary screen, cell-based, 5 mM glucose, NPC library (AID 1117329;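 active = compound raises insulin release from rat beta cells at 5 mM glucose, no numeric limit stated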); conditions: rat INS-1E insulin secretion, at 10 µM, stronger effect = higher value
# [7] = growth inhibition of GSK3B-pretreated HCT116 cells – cell-based, CellTiter-Glo, 0.2 to 20 µM (AID 1117336;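 active = compounds lowering colon cancer cell viability after pretreatment blocking the GSK3B kinase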); conditions: HCT116 viability after GSK3B inhibitor, at 20 µM, stronger effect = higher value
# [8] = inhibition of endothelial tube formation, primary screen, imaging, VEGF stimulated, CD31 staining, tube area, NPC library (AID 1117340;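 active = compound that reduces growth-factor-driven endothelial tube area in a mixed cell culture, no cutoff stated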); conditions: VEGF-stimulated ADSC/ECFC co-culture, at 10 µM, stronger effect = higher value
# [9] = glucagon-like peptide 1 release enhancers, primary assay, NCI-H716 cell line, NPC library (AID 1117341;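 active = compound raises GLP1 secretion from the human gut endocrine cells, with no numeric limit stated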); conditions: NCI-H716 cells, at 10 µM, stronger effect = higher value
# [10] = HCT116 colon cancer cell growth inhibition, primary screen, CellTiter-Glo luminescence, NPC library (AID 1117342;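 active = compounds that lower survival of HCT116 colon cancer cells in the luminescence readout, no numeric limit stated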); conditions: at 20 µM (top of the series)
# [11] = CellTiter-Glo luminescent readout of SW480 viability loss, NPC library primary (AID 1117343;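 active = compounds that lower viability of the colon cancer cells in the luminescence readout, with no numeric limit stated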); conditions: CellTiter-Glo luminescence; at 20 µM (top of the series)
# [12] = decreased DLD-1 cellular survival, CellTiter-Glo luminescent readout, NPC compound collection, primary HTS (AID 1117346;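 active = compounds that lower survival of DLD-1 colon cancer cells in the luminescence readout, no cutoff given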); conditions: DLD-1 viability, CellTiter-Glo luminescence; at 20 µM (top of the series)
# [13] = biological target: 6-phosphogluconate dehydrogenase, decarboxylating (Homo sapiens) (UniProt P52209); assay: 6PGD enzyme inhibitors, primary screen, biochemical, human, recombinant enzyme, NADPH absorbance (AID 1159550;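 active = at least 20% inhibition of 6-phosphogluconate dehydrogenase activity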); conditions: recombinant 6PGD, NADPH absorbance 341 nm; at 10 µM; stronger effect = higher value
# [14] = differential killing of epithelial or mesenchymal cells, primary screen, imaging, PC-3E GFP, TEM4-18 mCherry, co-culture (AID 1345086;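 active = compounds killing one labelled cell type while sparing the other, by normalised counts and ratio limits, not self-fluorescent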;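 as to all read-outs here: cells exposed to compound for 72 h before imaging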;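 as to red/green cell ratio (normalised): normalised mesenchymal count divided by normalised epithelial count so high means epithelial killing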); conditions: imaging cell counts, at 1 µM; for red/green cell ratio (normalised): actives lie on both sides
# [15] = test system: Aerobactin synthetase IucA (Klebsiella pneumoniae hvKP1); assay: Biochemical IucA enzyme inhibition primary screen of the Spectrum library (AID 1346200); conditions: malachite green pyrophosphate, A620, at 8 µM, stronger effect = lower value;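 also: 100% = wells without compound and 0% = wells lacking enzyme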
# [16] = sensitizers of A549 cells to miR-34 induction, primary screen, imaging, A549 dox-inducible miR-34, nuclei and caspase counts (AID 1347080;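 active = compounds whose cell count with miR-34 switched on is under 0.7 times the count with it off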); conditions: A549 miR-34 inducible, Hoechst nuclei count, 48 h
# [17] = biological target: Mitogen-activated protein kinase 7 (Homo sapiens) (UniProt Q13164); assay: ERK5 transactivation activators in reporter cells, primary screen, cell-based, HTS (AID 1508626;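 active = luciferase signal above three times the same-plate solvent-only control wells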;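 also: luciferase driven by Gal4-ERK5 fusion binding five Gal4 sites before minimal TATA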); conditions: HeLa Gal4-ERK5 transactivation, 18 h, at 5 µM, stronger effect = higher value
# [18] = viability rescue of complex I mutant cybrids, primary screen, cell-based, galactose medium, ATP luminescence (AID 1645843;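 active = z-score of at least 1.8 in each of two replicates, scored against plate mean and spread of sample wells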;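 also: positive z means more ATP and so rescue of galactose-driven cybrid death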); conditions: complex I mutant cybrid cells, 72 h, stronger effect = higher value
# [19] = survival rescue of mitochondrial mutant cells in low glucose, primary screen, MELAS cybrids, Rieske KO mouse fibroblasts, CellTiter-Glo (AID 1508586;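 active = mean z-score across replicates of 1.96 or higher in either the MELAS or the Rieske mutant cell line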;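 also: z relative to plate mean and SD of compound and empty wells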)
# [20] = biological target: NAD(+) hydrolase SARM1 (Homo sapiens) (UniProt Q6SZW1); assay: SARM1 TIR NADase inhibitors, cell lysate, NAD-Glo luminescence (AID 1508614;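 active = compound whose remaining NAD level is above about 45 nM, limit read from the data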;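 also: higher remaining NAD means stronger inhibition of SARM1 NADase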); conditions: SAM-TIR HEK293T lysate NADase, at 1 µM, stronger effect = higher value
# [21] = measured here: epithelial PC-3E GFP cell survival
# [22] = measured here: mesenchymal TEM4-18 mCherry cell survival
# [23] = measured here: relative caspase fold change +Dox/-Dox
# [24] = measured here: total cells with miR-34 induction, stronger effect = lower value
# [25] = measured here: total cells without miR-34 induction
# [26] = MELAS cybrid survival, CellTiter-Glo 48 h, stronger effect = higher value
# [27] = Rieske KO mouse fibroblast survival, CellTiter-Glo 72 h
# Chain of 6-phosphogluconate dehydrogenase, decarboxylating (Homo sapiens) (P52209 whole entry, looked up): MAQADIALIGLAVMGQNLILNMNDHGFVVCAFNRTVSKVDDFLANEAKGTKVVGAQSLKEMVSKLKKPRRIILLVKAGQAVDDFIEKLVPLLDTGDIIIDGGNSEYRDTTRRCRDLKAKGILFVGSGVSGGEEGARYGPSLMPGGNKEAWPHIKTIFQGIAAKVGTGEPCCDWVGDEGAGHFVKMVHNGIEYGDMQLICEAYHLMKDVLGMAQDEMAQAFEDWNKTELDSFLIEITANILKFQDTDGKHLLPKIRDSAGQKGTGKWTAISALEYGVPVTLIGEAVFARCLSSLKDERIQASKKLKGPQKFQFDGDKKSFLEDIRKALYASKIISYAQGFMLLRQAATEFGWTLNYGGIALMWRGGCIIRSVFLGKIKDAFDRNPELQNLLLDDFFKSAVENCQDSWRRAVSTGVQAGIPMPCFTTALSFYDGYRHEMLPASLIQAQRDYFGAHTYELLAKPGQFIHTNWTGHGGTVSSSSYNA
# Chain of NAD(+) hydrolase SARM1 (Homo sapiens) (Q6SZW1 whole entry, looked up): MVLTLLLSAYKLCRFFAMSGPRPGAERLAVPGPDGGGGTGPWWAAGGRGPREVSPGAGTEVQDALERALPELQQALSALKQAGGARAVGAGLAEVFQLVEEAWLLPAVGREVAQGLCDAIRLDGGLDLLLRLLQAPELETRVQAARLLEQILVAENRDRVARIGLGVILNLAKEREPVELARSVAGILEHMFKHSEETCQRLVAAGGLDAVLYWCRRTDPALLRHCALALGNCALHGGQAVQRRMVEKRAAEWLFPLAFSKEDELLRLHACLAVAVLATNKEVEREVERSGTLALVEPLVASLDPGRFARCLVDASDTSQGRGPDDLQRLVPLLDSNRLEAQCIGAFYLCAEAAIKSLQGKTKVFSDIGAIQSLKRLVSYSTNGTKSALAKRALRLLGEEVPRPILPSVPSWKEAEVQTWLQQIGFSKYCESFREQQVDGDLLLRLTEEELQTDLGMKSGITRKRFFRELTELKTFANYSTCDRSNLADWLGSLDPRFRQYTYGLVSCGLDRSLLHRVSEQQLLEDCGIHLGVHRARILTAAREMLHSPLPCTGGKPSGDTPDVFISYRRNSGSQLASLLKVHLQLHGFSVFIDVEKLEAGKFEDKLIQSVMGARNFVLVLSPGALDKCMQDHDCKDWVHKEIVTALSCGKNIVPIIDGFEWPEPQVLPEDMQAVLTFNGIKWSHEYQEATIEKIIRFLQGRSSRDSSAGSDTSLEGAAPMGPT
# Chain of Mitogen-activated protein kinase 7 (Homo sapiens) (Q13164 whole entry, looked up, the tested form may be a part): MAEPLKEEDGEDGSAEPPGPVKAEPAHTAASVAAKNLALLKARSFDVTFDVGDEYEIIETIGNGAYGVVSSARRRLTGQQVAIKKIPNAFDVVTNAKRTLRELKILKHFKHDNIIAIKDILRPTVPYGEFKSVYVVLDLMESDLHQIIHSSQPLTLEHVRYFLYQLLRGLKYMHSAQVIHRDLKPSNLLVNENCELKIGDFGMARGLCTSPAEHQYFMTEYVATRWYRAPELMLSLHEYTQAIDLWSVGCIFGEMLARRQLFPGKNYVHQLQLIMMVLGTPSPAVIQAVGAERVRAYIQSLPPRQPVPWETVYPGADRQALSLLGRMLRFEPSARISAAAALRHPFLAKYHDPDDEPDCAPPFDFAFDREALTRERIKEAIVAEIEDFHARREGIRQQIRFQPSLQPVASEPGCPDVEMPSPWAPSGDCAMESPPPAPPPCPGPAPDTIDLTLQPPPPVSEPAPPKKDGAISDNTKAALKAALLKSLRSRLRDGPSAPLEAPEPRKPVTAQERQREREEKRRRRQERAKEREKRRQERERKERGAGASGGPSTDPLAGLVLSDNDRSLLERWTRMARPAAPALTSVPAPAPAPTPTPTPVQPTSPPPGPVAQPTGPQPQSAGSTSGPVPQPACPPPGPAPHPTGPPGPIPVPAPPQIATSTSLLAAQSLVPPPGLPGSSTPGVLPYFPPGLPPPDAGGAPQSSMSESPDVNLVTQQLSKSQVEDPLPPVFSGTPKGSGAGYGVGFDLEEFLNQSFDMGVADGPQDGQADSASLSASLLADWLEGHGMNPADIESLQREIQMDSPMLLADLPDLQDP
smiles,measurement,setting,value
C=C(C)[C@H]1Cc2c(ccc3c2O[C@@H]2COc4cc(OC)c(OC)cc4[C@@H]2C3=O)O1,inhibition,[1],5.88%
same,score,[2],3.23
same,period change,[3],-1.31 h (inactive)
same,fluorescence ratio (interference),[4],1 (inactive)
same,nuclear beta-catenin stimulation,[5]; at 10 µM,92.8% (active)
same,nuclear beta-catenin stimulation,"[5]; stimulation, at 2 µM",43.8%
same,insulin secretion stimulation,[6],-0.1% (inactive)
same,viability decrease,[7],4.4% (inactive)
same,tube area decrease,[8],107% (active)
same,GLP1 secretion stimulation,[9],2.2% (inactive)
same,inhibition of viability,[10],60.6% (active)
same,viability decrease (inhibition),[11],88.3% (active)
same,viability decrease (inhibition),[12],83.4% (active)
same,inhibition,[13],10.4% (inactive)
same,red/green cell ratio (normalised),[14],1.19 (inactive)
same,normalised cell number,[14]; [21],0.27
same,normalised cell number,[14]; [22],0.32
same,activity remaining,[15],92.3% (inactive)
same,fold change,[16]; stronger effect = lower value,1.11 (inactive)
same,fold change,[16]; [23],0.665
same,cell count,[16]; [24],1680
same,cell count,[16]; [25],1510
same,luciferase signal,[17],52 AU (inactive)
same,z-score,[18],-1.29 (inactive)
CC(C)(C)NCC(O)c1ccccc1Cl (centres undefined),inhibition,[1],4.55%
same,score,[2],1.29
same,period change,[3],-0.125 h (inactive)
same,fluorescence ratio (interference),[4],1 (inactive)
same,nuclear beta-catenin stimulation,[5]; at 10 µM,-0.7% (inactive)
same,nuclear beta-catenin stimulation,"[5]; stimulation, at 2 µM",-0.7%
same,insulin secretion stimulation,[6],-1.2% (inactive)
same,viability decrease,[7],-32.4% (inactive)
same,tube area decrease,[8],5.2% (inactive)
same,GLP1 secretion stimulation,[9],0.9% (inactive)
same,inhibition of viability,[10],-0.17% (inactive)
same,viability decrease (inhibition),[11],-2.1% (inactive)
same,viability decrease (inhibition),[12],-14.4% (inactive)
same,inhibition,[13],14% (inactive)
same,red/green cell ratio (normalised),[14],0.9 (inactive)
same,normalised cell number,[14]; [21],1.07
same,normalised cell number,[14]; [22],0.97
same,activity remaining,[15],102% (inactive)
same,fold change,[16]; stronger effect = lower value,0.985 (inactive) and 0.856 (inactive)
same,fold change,[16]; [23],1.26 and 1.33
same,cell count,[16]; [24],10200 and 9170
same,cell count,[16]; [25],10400 and 10700
same,z-score,[19]; [26],-0.495 (inactive) and -0.187 (inactive)
same,z-score,[19]; [27],0.0224 and -0.446
same,remaining NAD,[20],10 nM (inactive)
same,luciferase signal,[17],24 AU (inactive)
same,z-score,[18],0.29 (inactive) and 0.245 (inactive)
CCC1(C2=NCCN2)Cc2ccccc2O1 (centres undefined),period change,[3],0.07 h (inactive)
same,fluorescence ratio (interference),[4],1 (inactive)
same,nuclear beta-catenin stimulation,[5]; at 10 µM,1.3% (inactive)
same,nuclear beta-catenin stimulation,"[5]; stimulation, at 2 µM",-0.1%
same,insulin secretion stimulation,[6],3% (inactive)
same,viability decrease,[7],-18.3% (inactive)
same,tube area decrease,[8],6.6% (inactive)
same,GLP1 secretion stimulation,[9],2.2% (inactive)
same,inhibition of viability,[10],3.97% (inactive)
same,viability decrease (inhibition),[11],3% (inactive)
same,viability decrease (inhibition),[12],0.7% (inactive)
same,inhibition,[13],2.64% (inactive)
same,red/green cell ratio (normalised),"[14]; counts scaled to control wells, 1 = unselective",0.88 (inactive)
same,normalised cell number,[14]; [21],1.21
same,normalised cell number,[14]; [22],1.07
same,activity remaining,[15],92.2% (inactive)
same,fold change,[16]; stronger effect = lower value,0.923 (inactive) and 0.953 (inactive) and 0.905 (inactive)
same,fold change,[16]; [23],1.9 and 0.731 and 1.02
same,cell count,[16]; [24],9860 and 8980 and 10100
same,cell count,[16]; [25],10700 and 9420 and 11200
same,z-score,[19]; [26],-0.478 (inactive)
same,z-score,[19]; [27],-0.349
same,remaining NAD,[20],10 nM (inactive)
same,luciferase signal,[17],140 AU (inactive)
same,z-score,[18],0.21 (inactive) and 0.18 (inactive) and 0.695 (inactive)
CC(NC(C)(C)C)C(=O)c1cccc(Cl)c1 (centres undefined),period change,[3],0.18 h (inactive)
same,fluorescence ratio (interference),[4],1 (inactive)
same,nuclear beta-catenin stimulation,[5]; at 10 µM,-0.1% (inactive)
same,nuclear beta-catenin stimulation,"[5]; stimulation, at 2 µM",7.1%
same,insulin secretion stimulation,[6],0.3% (inactive)
same,viability decrease,[7],-43.9% (inactive)
same,tube area decrease,[8],9.3% (inactive)
same,GLP1 secretion stimulation,[9],0.3% (inactive)
same,inhibition of viability,[10],9.97% (inactive)
same,viability decrease (inhibition),[11],30.2% (inactive)
same,viability decrease (inhibition),[12],-10.5% (inactive)
same,inhibition,[13],-4.52% (inactive)
same,red/green cell ratio (normalised),[14],1.12 (inactive)
same,normalised cell number,[14]; [21],1.04
same,normalised cell number,[14]; [22],1.16
same,activity remaining,[15],97% (inactive)
same,z-score,[19]; [26],-0.0615 (inactive) and 0.02 (inactive) and 0.556 (inactive)
same,z-score,[19]; [27],-0.319 and -0.308 and 0.695
same,remaining NAD,[20],10 nM (inactive)
same,luciferase signal,[17],52 AU (inactive)
COc1ccc(OC)c(C(O)C(C)N)c1 (centres undefined),period change,[3],0.08 h (inactive)
same,fluorescence ratio (interference),[4],1 (inactive)
same,nuclear beta-catenin stimulation,[5]; at 10 µM,-1.8% (inactive)
same,nuclear beta-catenin stimulation,"[5]; stimulation, at 2 µM",-1.1%
same,insulin secretion stimulation,[6],-0.1% (inactive)
same,viability decrease,[7],4% (inactive)
same,tube area decrease,[8],-6.6% (inactive)
same,GLP1 secretion stimulation,[9],-3.9% (inactive)
same,inhibition of viability,[10],-3% (inactive)
same,viability decrease (inhibition),[11],-2.5% (inactive)
same,viability decrease (inhibition),[12],-4.2% (inactive)
same,inhibition,[13],11.8% (inactive)
same,red/green cell ratio (normalised),[14],0.84 (inactive)
same,normalised cell number,[14]; [21],1.33
same,normalised cell number,[14]; [22],1.11
same,activity remaining,[15],103% (inactive)
same,fold change,[16]; stronger effect = lower value,1.09 (inactive) and 0.79 (inactive) and 0.922 (inactive)
same,fold change,[16]; [23],1.23 and 1.51 and 0.904
same,cell count,[16]; [24],11000 and 8690 and 11600
same,cell count,[16]; [25],10000 and 11000 and 12600
same,z-score,[19]; [26],0.379 (inactive)
same,z-score,[19]; [27],0.108
same,remaining NAD,[20],10 nM (inactive)
same,luciferase signal,[17],104 AU (inactive)
same,z-score,[18],0.13 (inactive)
CC(Cc1ccc(O)cc1)NCC(O)c1cc(O)cc(O)c1 (centres undefined),inhibition,[1],7.8%
same,score,[2],1.05
same,period change,[3],0.005 h (inactive)
same,fluorescence ratio (interference),[4],1 (inactive)
same,nuclear beta-catenin stimulation,[5]; at 10 µM,-1.3% (inactive)
same,nuclear beta-catenin stimulation,"[5]; stimulation, at 2 µM",-0.9%
same,insulin secretion stimulation,[6],0.5% (inactive)
same,viability decrease,[7],-4.2% (inactive)
same,tube area decrease,[8],18.4% (inactive)
same,GLP1 secretion stimulation,[9],1.7% (inactive)
same,inhibition of viability,[10],-2.93% (inactive)
same,viability decrease (inhibition),[11],-0.4% (inactive)
same,viability decrease (inhibition),[12],-21.3% (inactive)
same,inhibition,[13],-6.23% (inactive)
same,red/green cell ratio (normalised),[14],1.06 (inactive)
same,normalised cell number,[14]; [21],0.97
same,normalised cell number,[14]; [22],1.03
same,activity remaining,[15],110% (inactive)
same,fold change,[16]; stronger effect = lower value,1 (inactive) and 0.892 (inactive) and 0.893 (inactive)
same,fold change,[16]; [23],0.955 and 0.849 and 2.71
same,cell count,[16]; [24],10100 and 8600 and 10800
same,cell count,[16]; [25],10100 and 9640 and 12100
same,z-score,[19]; [26],0.566 (inactive)
same,z-score,[19]; [27],0.235
same,remaining NAD,[20],10 nM (inactive)
same,luciferase signal,[17],48 AU (inactive)
same,z-score,[18],-0.085 (inactive)
Clc1ccc(COC(Cn2ccnc2)c2ccc(Cl)cc2Cl)cc1 (centres undefined),inhibition,[1],55.1%
same,score,[2],0.26
same,nuclear beta-catenin stimulation,[5]; at 10 µM,3.6% (inactive)
same,nuclear beta-catenin stimulation,"[5]; stimulation, at 2 µM",4.8%
same,insulin secretion stimulation,[6],2.8% (inactive)
same,viability decrease,[7],101% (active)
same,tube area decrease,[8],108% (active)
same,GLP1 secretion stimulation,[9],23.9% (active)
same,inhibition of viability,[10],102% (active)
same,viability decrease (inhibition),[11],123% (active)
same,viability decrease (inhibition),[12],103% (active)
same,inhibition,[13],-10.8% (inactive)
same,red/green cell ratio (normalised),[14],1.13 (inactive)
same,normalised cell number,[14]; [21],0.92
same,normalised cell number,[14]; [22],1.04
same,activity remaining,[15],123% (inactive)
same,z-score,[19]; [26],-0.276 (inactive) and 1.78 (inactive)
same,z-score,[19]; [27],0.45 and 0.962
same,remaining NAD,[20],10 nM (inactive)
same,luciferase signal,[17],60 AU (inactive)
same,z-score,[18],-1.53 (inactive)
